An excerpt weighted towards active compounds, which were near 4% of everything screened.
esBAF inh = inhibitors of esBAF chromatin remodeling in mouse ES cells; Bmi1-luciferase knock-in reporter, 24 h; 100% = twice the neutral-well signal; reporter increase, % at 12.5 µM; hit rate 2% among 350,000; AID 602393; in the data active = activation above about 40%;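 also: 0% = median of the plate's neutral control wells and 100% = double that signal; a rise in the Bmi1 reporter signal indicates esBAF inhibition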
EBV LMP1 NFkB = reduces LMP1-driven NF-kappaB luciferase signal; LMP1-induced NF-kappaB luciferase reporter cells, luminescence; inhibition, % at 12.5 µM; hit rate 0.69% among 350,000; in the data active = inhibition above about 41%;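 also: 0% = neutral control wells and 100% = reference inhibitor control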
MITF TRPM1 inh = reduces MITF-dependent TRPM1 promoter luciferase signal | SK-MEL-5 TRPM1 promoter luciferase, 24 h | inhibition, % at 12.5 µM | hit rate 0.83% among 330,000;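 active = mean inhibition across replicates of 60% or more, whatever share of single replicates reaches that level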
Wnt bcat act = Wnt/beta-catenin pathway activation; activation, % at 9.35 µM; AID 743398; Wnt/beta-catenin reporter cell assay, activator, plate reader; hit rate 1.2% among 300,000; in the data active = activation above about 30%, passing the limit was not always enough;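 also: 0% = neutral control wells and 100% = positive control wells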
C2C12 statin = suppression of simvastatin myotoxicity; C2C12 myotubes + simvastatin, ATP luminescence, 48 h; scaled: DMSO 0, geranylgeraniol control 100; rescue of ATP level, % at 7.49 µM; hit rate 0.78% among 330,000;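 active = mean ATP rescue above about 67%, or every replicate alone reaching that limit, limit read from the data, passing the limit was not always enough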;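 also: myotubes were challenged with 10 µM simvastatin during compound exposure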
MITF TRPM1 HTS = increases MITF-driven TRPM1 promoter luciferase signal; SK-MEL-5 TRPM1-promoter luciferase, 24 h; % of positive control, neutral wells = 0; activation, % at 12.5 µM; AID 588334; hit rate 0.75% among 300,000;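 active = mean activation of at least 80% with every replicate also reaching 80%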;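 also: 0% = neutral control wells and 100% = parthenolide positive control wells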
Numbers without * were called inactive.

Screening CC1(C)CC(=O)C=C(c2ccc(CO)cc2)C1=O returned esBAF inh -7, EBV LMP1 NFkB -4, Wnt bcat act -2 and C2C12 statin -1.
For O=C(NCCSc1ccccc1)c1cncc(Br)c1 the results were esBAF inh 76*, EBV LMP1 NFkB -27, MITF TRPM1 inh -33, C2C12 statin 10 and MITF TRPM1 HTS 36.
For C/C(=N\NC(=O)C1COc2ccccc2O1)c1cc2ccccc2o1 (stereo not drawn) the results were esBAF inh -3, EBV LMP1 NFkB 40*, MITF TRPM1 inh -15, Wnt bcat act 0, C2C12 statin -17 and MITF TRPM1 HTS 13.
Screening Cc1cc(C(=O)COC(=O)c2ccc(O)cc2)c(C)n1Cc1ccco1 returned EBV LMP1 NFkB -31, MITF TRPM1 inh -72, Wnt bcat act inconclusive and MITF TRPM1 HTS inconclusive.
For Cc1ccc(NC(=O)/C(C#N)=C/c2ccc(C)s2)c(C)c1 the results were esBAF inh 42*, EBV LMP1 NFkB -13, MITF TRPM1 inh -40, C2C12 statin 10 and MITF TRPM1 HTS 42.
`O=C(COC(=O)c1cccnc1Cl)c1ccccc1` gave esBAF inh 44*, EBV LMP1 NFkB -7, MITF TRPM1 inh -49, Wnt bcat act 1, C2C12 statin 27 and MITF TRPM1 HTS 52.
Screening Cn1c(NC(=O)/C=C/c2ccccc2)cc(=O)n(C)c1=O returned EBV LMP1 NFkB -14, MITF TRPM1 inh -1, Wnt bcat act 61* and MITF TRPM1 HTS 1.
O=C(Nc1nc([C@@H]2O[C@H](CO)[C@@H](O)[C@H](O)[C@H]2O)cs1)NC(c1ccccc1)c1ccccc1 was read as esBAF inh -1, Wnt bcat act 0 and C2C12 statin -24.
Screening COc1ccc(/C=C/c2nc3ccccc3n2C)cc1 returned esBAF inh -79, EBV LMP1 NFkB 54*, MITF TRPM1 inh 36, Wnt bcat act -17, C2C12 statin -106 and MITF TRPM1 HTS -35.
CC(=NNC(=S)N1CCN(C2CCCCCC2)CC1)c1ccccn1 was read as EBV LMP1 NFkB 16, MITF TRPM1 inh 83* and Wnt bcat act -5.
Screening COc1ccc(C(=O)/C=C/Nc2ccc([N+](=O)[O-])cc2C)c(OC)c1 returned EBV LMP1 NFkB -10, MITF TRPM1 inh -18, Wnt bcat act -2 and MITF TRPM1 HTS 20.
`O/N=C/c1ccc(OCc2ccccc2)c(Br)c1` gave EBV LMP1 NFkB 1, MITF TRPM1 inh -67, Wnt bcat act 42* and MITF TRPM1 HTS 73.
COc1ccc(/C=N/Nc2nccnc2Cl)c(OC)c1 was read as EBV LMP1 NFkB -19, MITF TRPM1 inh -84 and MITF TRPM1 HTS 88*.
Screening COc1cc(CN2CCC(Oc3cc(C(=O)NC4CC4)ccc3OC)CC2)cc(OC)c1 returned esBAF inh -3, MITF TRPM1 inh 5, Wnt bcat act 0, C2C12 statin 3 and MITF TRPM1 HTS -8.
Screening CCC(C)c1ccccc1OCCCNC1CCCC1 (stereo not drawn) returned esBAF inh -4, EBV LMP1 NFkB 9, MITF TRPM1 inh 20, Wnt bcat act -2, C2C12 statin 1 and MITF TRPM1 HTS -16.
`Cc1ccc(C2(c3noc(CN(C)CC4COCCO4)n3)CCCC2)cc1` (stereo not drawn) gave EBV LMP1 NFkB 3, MITF TRPM1 inh -4, Wnt bcat act -2 and MITF TRPM1 HTS 6.
Screening CN1C(C(=O)NCC2CC2)CC2Cn3c(nc4cc5ccccc5cc43)C21 (stereo not drawn) returned esBAF inh 7, EBV LMP1 NFkB -8, MITF TRPM1 inh -8, Wnt bcat act 0, C2C12 statin 2 and MITF TRPM1 HTS 12.
Clc1cccc(-c2cc3nc(NCCOc4ccccc4)ccn3n2)c1 was read as esBAF inh 57*, Wnt bcat act 11 and C2C12 statin 3.
Screening COCC(=O)Nc1nc2ccccc2s1 returned esBAF inh 19, EBV LMP1 NFkB -7, MITF TRPM1 inh -17, Wnt bcat act 19, C2C12 statin 3 and MITF TRPM1 HTS 18.
CCc1sc(C(=O)Nc2ccc3c(c2)OCO3)cc1C was read as esBAF inh 51*, EBV LMP1 NFkB -32, MITF TRPM1 inh -120, Wnt bcat act 43*, C2C12 statin 5 and MITF TRPM1 HTS 124*.
For Cc1ccc2c(c1)sc(-c1ccc(N(C)C)cc1)[n+]2C the results were esBAF inh -9, EBV LMP1 NFkB 22, MITF TRPM1 inh 62*, Wnt bcat act -4, C2C12 statin -124 and MITF TRPM1 HTS -61.
For Cc1ccc(S(=O)(=O)N(C)C[C@H]2Oc3c(NC(=O)Nc4ccccc4)cccc3C(=O)N([C@H](C)CO)C[C@H]2C)cc1 the results were esBAF inh 5 and C2C12 statin 117*.
Screening O=C(Nc1ccc(F)cc1F)c1ccc2ncsc2c1 returned esBAF inh 67*, EBV LMP1 NFkB -17, MITF TRPM1 inh -30, Wnt bcat act 5, C2C12 statin 1 and MITF TRPM1 HTS 22.
CC(=O)Nc1cccc(NC(=O)COc2ccccc2C)c1 was read as esBAF inh 13, EBV LMP1 NFkB 4, MITF TRPM1 inh -25, Wnt bcat act 4 and C2C12 statin 4.
Cc1ccc(CN=C2Nc3ccccc3CS2)cc1 was read as esBAF inh -5, EBV LMP1 NFkB -18, MITF TRPM1 inh -11 and Wnt bcat act 30.
`CCC(=O)N1CCN(c2ccnc3cc(Cl)ccc23)CC1` gave EBV LMP1 NFkB 24, MITF TRPM1 inh -4, Wnt bcat act -4 and MITF TRPM1 HTS 6.
COc1ccc(CCNC(=O)c2ccc3nc(N4CCCCC4)sc3c2)cc1OC was read as esBAF inh 51*, EBV LMP1 NFkB -6, Wnt bcat act -5 and C2C12 statin 18.
Cc1c2c(nc3c(C)cccc13)OC(C)C2 (stereo not drawn) was read as esBAF inh 17, EBV LMP1 NFkB -5, MITF TRPM1 inh -5, Wnt bcat act 2, C2C12 statin -2 and MITF TRPM1 HTS 9.
CN(C)C(=O)c1cccc(-c2ccc([C@H]3[C@@H](CO)N4CCCCN(S(C)(=O)=O)C[C@@H]34)cc2)c1 was read as esBAF inh 1 and C2C12 statin 1.
CN(C)C(CNC(=O)c1ccc2nc[nH]c2c1)c1ccccc1 (stereo not drawn) was read as esBAF inh -4, EBV LMP1 NFkB -4, MITF TRPM1 inh -1, Wnt bcat act 0, C2C12 statin 5 and MITF TRPM1 HTS 0.

Source: PubChem BioAssay
